Results filed as inconclusive are left out. The source made the active and inactive calls. Calls follow the shape of the dose curve; as a rule, active = well fitted inhibition curve with a large enough effect; inconclusive = small, poorly fitted or top-dose-only effect; inactive = flat fitted curve, though single readings scatter. Where a SMILES comes first, the peptide text is derived from it. Bridges are numbered along the chain shown (N, C = ends). [ ]: non-standard residue; d: D form. hArg = N=C(N)NCCCC[C@H](N)C(=O)O; Mpa = O=C(O)CCS
Experiments:
Assay in all cases: qHTS profiling for inhibitors of Plasmodium falciparum proliferation (AID 504749); also: nearly all actives have a fitted effect of over 60% in size
Conditions in all cases: P. falciparum in erythrocytes, SYBR Green DNA, 72 h; series mostly up to 28.7 µM
CP315 = test system: CP315
Summary of the method: (§1)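 Infected RBCs, 0.3% parasitemia/2.5% Hct final; cpd 72 h, 37 C, 5% CO2; lysis buffer with saponin/triton/SYBR Green I, o/n RT dark; FI 485/535; norm. to artemisinin (0.29 uM) and DMSO.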

CP325 = test system: CP325
Summary of the method: as §1

CP329 = test system: CP329
Summary of the method: as §1

CP335 = test system: CP335
Summary of the method: as §1

DFO2036 = test system: DFO2036
Summary of the method: as §1

DIV14 = test system: DIV14
Summary of the method: as §1

DIV17 = test system: DIV17
Summary of the method: as §1

DIV30 = test system: DIV30
Summary of the method: as §1

Dd2 = test system: Dd2
Summary of the method: as §1

ECU = test system: ECU
Summary of the method: as §1

FAB9 = test system: FAB9
Summary of the method: as §1

GB4 = test system: GB4
Summary of the method: as §1

HB3 = test system: HB3
Summary of the method: as §1

ICS = test system: ICS
Summary of the method: as §1

JCK = test system: JCK
Summary of the method: as §1

N140 = test system: N140
Summary of the method: as §1

P93_24 = test system: P93_24
Summary of the method: as §1

P94_40 = test system: P94_40
Summary of the method: as §1

PAD = test system: PAD
Summary of the method: as §1

PC15 = test system: PC15
Summary of the method: as §1

Measured: Potency

NCC1CCC(C(=O)Oc2ccc(CCC(=O)O)cc2)CC1 (stereo not given)
inactive: all assays above

O=c1[nH]c(=O)c2ccccc2o1
inactive: all assays above

Cc1cccc(C)c1NC(=O)CC12CCCN1CCC2
inactive: all assays above

CC(=O)Nc1cccc(O)c1
inactive: all assays above

O=C(O)c1ccccc1C(=O)Nc1ccc(S(=O)(=O)Nc2nccs2)cc1
inactive: all assays above

CCOc1cc(NC(C)=O)ccc1C(=O)OC
inactive: all assays above

CCc1nnc(NS(=O)(=O)c2ccc(N)cc2)s1
inactive: all assays above

COc1ccc(O)cc1
inactive: all assays above

NC(=O)[C@@H]1CSSCCC(=O)N[C@@H](CCCCN=C(N)N)C(=O)NCC(=O)N[C@@H](CC(=O)O)C(=O)N[C@@H](Cc2c[nH]c3ccccc23)C(=O)N2CCC[C@H]2C(=O)N1 ([Mpa][hArg]GDWPC-NH2; disulfide 1-7)
inactive: all assays above

Cc1c(C(=O)NCCO)[n+](=O)c2ccccc2n1[O-]
inactive: all assays above

C=CCNC(N)=S
inactive: all assays above

NNc1nnc(NN)c2ccccc12
inactive: all assays above

O=C(NCCCN1CCOCC1)c1ccc(Cl)cc1
inactive: all assays above

CC(=O)Nc1ccc(C(=O)O)cc1
inactive: all assays above

Reference: PubChem BioAssay (NCATS)
